# Source: PubChem BioAssay (NCI)
# Compounds without any hit were thinned out: in the full panel of roughly 79,000, 15% have a hit. Unmarked numbers belong to inactive results. Calls of active or inactive are those of the source. Cut-off read from the data, not from the text of the source: active = growth inhibition above about 70%; inactive = the rest.
# What was measured:
# [1] = NCI Yeast Anticancer Drug Screen. Data for the rad50 strain (AID 155);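 note: 0% = growth of vehicle-only cultures of the same strain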; details: S. cerevisiae rad50 strain growth inhibition; at 50.0 µM; hits give high values
# Summary of the method: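 Genetically altered yeast (DNA repair pathway); compound treatment; growth inhibition vs vehicle ctrl.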
# [2] = NCI Yeast Anticancer Drug Screen. Data for the mec2-1 strain (AID 157); details: S. cerevisiae mec2-1 strain, at 50.0 µM, hits give high values
# Summary of the method: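 Strain: mec2-1 (DNA repair/cell cycle alteration). Compound exposure, then growth measured; inhibition expressed relative to vehicle.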
# [3] = NCI Yeast Anticancer Drug Screen. Data for the sgs1 mgt1 strain (AID 161);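 note: 0% = growth of cultures given vehicle only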; details: S. cerevisiae sgs1 mgt1 strain, at 50.0 µM, hits give high values
# Summary of the method: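 Mutant yeast exposed to compound; growth scored against vehicle-only wells.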
# [4] = NCI Yeast Anticancer Drug Screen. Data for the cln2 rad14 strain (AID 165);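 note: 0% = growth equal to vehicle treated cultures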; details: S. cerevisiae cln2 rad14 strain, at 50.0 µM, hits give high values
# Summary of the method: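 Compounds are applied to the cln2 rad14 yeast strain, and growth is then compared with that of vehicle-treated cultures to give inhibition.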
# [5] = NCI Yeast Anticancer Drug Screen. Data for the bub3 strain (AID 167); details: S. cerevisiae bub3 mutant strain, at 50.0 µM, hits give high values
# Summary of the method: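 Yeast carrying a defined mutation is treated with each compound, and growth is compared with that of vehicle-exposed cells to give inhibition.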
# [6] = NCI Yeast Anticancer Drug Screen. Data for the mlh1 rad18 strain (AID 175); details: S. cerevisiae mlh1 rad18 strain growth inhibition; at 50.0 µM; hits give high values
# Summary of the method: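 Read-out is yeast growth inhibition, calculated against vehicle-only controls. The compound was applied to a strain engineered with DNA damage repair alterations.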
Compound,growth inhibition [1],growth inhibition [2],growth inhibition [3],growth inhibition [4],growth inhibition [5],growth inhibition [6]
CC(NC(=O)NCCCl)C1CC1 (configuration not stated),-2.1%,0%,-4.75%,-11.8%,-14.4%,-0.8%
Cc1ccc(S(=O)(=O)OC2=C/C(=N\c3onc(C)c3C)c3ccccc3C2=O)cc1,-41.6%,-19.4%,-27.9%,-5.4%,-15%,-19.3%
CC(=O)NC(Cc1cc(I)c(OC(C)=O)c(I)c1)C(C)=O (configuration not stated),5.45%,7.1%,0.7%,14.6%,4%,-18.4%
O=C(Nc1ccccc1)n1cc(-c2ccccn2)c(N2CCOCC2)n1,-4.6%,-11.1%,6.15%,-64.5%,-12.9%,-14.4%
CC(C)(C)C(=O)[CH-]C(=O)C(C)(C)C.CC(C)(C)C(=O)[CH-]C(=O)C(C)(C)C.CN(C)c1ccc([O-])cc1.CN(C)c1ccc([O-])cc1.[Ti+4],-20.8%,-16.5%,-12.2%,12.2%,5.4%,-11.2%
CCOC(=O)C1=C2c3ccc4cc(OC)ccc4c3CCC2(C)C(=O)C1 (configuration not stated),-19.1%,15.5%,-2.55%,-21.1%,-11.2%,-21.1%
CC(=O)NC(NC(C)=O)c1ccccc1,-16.6%,-8.5%,-5.45%,-8.55%,-26.4%,-20.5%
NC(CC1C=CC=CC1)C(=O)O (configuration not stated),0.6%,3.15%,8.35%,-6%,-4.05%,-4.85%
Cn1c2nc(-[n+]3ccc(N4CCOCC4)cc3)nc-2c([O-])n(C)c1=O,-20.8%,1.1%,-17.9%,-44.9%,-10.8%,-11.7%
Cc1cc(NS(=O)(=O)c2ccc(NC(NC(=O)C(C(F)(F)F)C(F)(F)F)(C(F)(F)F)C(F)(F)F)cc2)no1,1.4%,-18.1%,-24.9%,-8.4%,10.6%,0.55%
CCCC(C)NC(=O)c1ccc(OCC)cc1 (configuration not stated),-12.6%,-3%,-4.95%,-44%,-12.3%,-3.85%
COc1cccc2c1C(=O)c1c(O)c3c(c(O)c1C2=O)CC(O)(C(O)CO)CC3OC1CC(N2CCSCC2)C(O)C(C)O1 (configuration not stated),87.7% (active),87.5% (active),88% (active),84% (active),85.8% (active),90.3% (active)
CN(C)c1ccc(/C=N\NC(=S)Nc2ccc3cn[nH]c3c2)cc1,20.9%,-10.9%,-1.15%,8.1%,23.3%,-9.5%
CC1(C)CC(Nc2ccccc2)=CC(=Nc2ccccc2)S1,-13.1%,-11.2%,-3.55%,-25.2%,-32.5%,-14.2%
C[CH2][Sn]([CH2]C)([N](c1ccccn1)c1ccccn1)[N](c1ccccn1)c1ccccn1,-1.75%,-2.25%,-26.2%,4.3%,-0.6%,-25.1%
CCCCN(CCOc1ccnc(=O)[nH]1)CC(C)C,6%,13.2%,-3.2%,-35.5%,11.3%,-7.7%
Clc1ccc(-c2c3nc(c(-c4ccc(Cl)cc4)c4ccc([nH]4)c(-c4ccc(Cl)cc4)c4nc(c(-c5ccc(Cl)cc5)c5ccc2[nH]5)C=C4)C=C3)cc1,-30.6%,-17.9%,-12.4%,15.8%,-14.3%,-18.9%
CC1COCC(C)N1CC(OCc1ccccc1)c1ccccc1 (configuration not stated),-5.7%,-2.2%,-15.4%,-52.2%,-7.9%,-15.5%
COc1ccc(C(Br)C(Br)C(=O)C(C)(C)C)cc1 (configuration not stated),-2.95%,8.75%,6.2%,-21.6%,31.6%,30.4%
COC(=O)C1(C(=O)OC)C2CCCCC21 (configuration not stated),4.65%,9.3%,-6.6%,12.8%,-13.9%,7.1%
COc1ccc(NC(=O)C(=O)C2CNC(=O)NC2=O)c(OC)c1 (configuration not stated),-9.2%,-5.8%,-17.6%,-6.65%,-13.1%,-17.3%

Compound,growth inhibition [1],growth inhibition [2],growth inhibition [3],growth inhibition [4],growth inhibition [5],growth inhibition [6]
CN(c1nc(=[N+](C)C)ss1)C1CCCCC1,9.4%,17.2%,16.1%,-39.5%,-12.8%,15.2%
N#CC1CC2c3ccccc3C1([N+](=O)[O-])c1ccccc12 (configuration not stated),54.5%,26.9%,12.8%,43%,45%,70.7% (active)
Nc1nc(SCC(=O)c2ccc(F)cc2)sc1C(=O)c1ccc(F)cc1,-9.75%,6.9%,1.4%,1.3%,-0.9%,14%
O=C(CC(O)(C(F)(F)F)C(F)(F)F)c1cccs1,3.65%,15.4%,3.75%,-34.9%,-5.15%,7.5%
Cc1cc2nnn(C3CCCCO3)c2cc1C (configuration not stated),3.25%,-12.9%,-17.9%,-15.8%,12.8%,-31.7%
O=C1N[C@H](Cc2cnc[nH]2)C(=O)N2CCC[C@@H]12,15.2%,-3.55%,8.75%,16.1%,9.75%,23.7%
Cc1cccc(C)c1NC(=S)NC1CC(C)CC(C)(C)C1 (configuration not stated),41.2%,50.5%,76.7% (active),57.9%,63%,50.3%
CN(C)c1ccc(/C(=N\O)C(=O)O)cc1,-15.2%,-13.3%,-2.2%,-9.1%,0.1%,1.55%
CCCCCOC(=O)c1cc2ccccc2cc1O,-3%,-8.05%,-8.95%,-39.6%,30.1%,-7.8%
OC(COc1c2ccccc2nc2ccccc12)CN1CCN(c2ccccc2)CC1 (configuration not stated),21.9%,-5.45%,6.5%,9%,0.9%,19.9%
CCCCN(CCCC)CC(O)c1cc(-c2cc(C(O)CN(CCCC)CCCC)c3ccccc3n2)nc2ccccc12 (configuration not stated),50.9%,-8.2%,46.1%,-6.85%,5.3%,32.4%
C[C@@H](C1CCC2C3C(=CC(=O)[C@@]21C)[C@H](C)[C@]1(CCC(=O)O1)C1OC31)[C@H]1C[C@]2(C)O[C@@](C)(O1)OC2(C)C (some centres not stated),-11.2%,-0.9%,-25.9%,-4.85%,-14.2%,9.15%
CCCCCC/C=N\OC(N)=O,12.9%,15.2%,-4.9%,-12.9%,3.35%,11.8%
C[C@H](CCC(=O)NCC(=O)O)[C@H]1CC[C@H]2[C@@H]3[C@H](O)C[C@@H]4C[C@H](O)CC[C@]4(C)[C@H]3CC[C@]12C,14.2%,-13.4%,0.15%,4.05%,-0.3%,6.5%
CCOC(=O)CCCCCC(=O)OCC,4%,0.25%,-2.7%,4.1%,12.8%,1.8%
CC(C)(CCCCC(C)(C)C1NC(=O)N1)C1NC(=O)N1,-42.6%,-7.4%,-67.9%,-46.5%,-9.1%,-43.1%
CC(=O)Nc1c(C(N)=O)cnn1-c1ccccc1,17.9%,26.6%,17.7%,-0.2%,24.5%,36.9%
CC(=O)OCC(=O)C1(O)C(C)CC2C3CCC4CC(=O)CCC4(C)C3=CCC21C (configuration not stated),43.1%,-16.6%,0.65%,-2.95%,26.1%,23.8%
CC1CCN(C(=S)[S-])CC1.CC1CCN(C(=S)[S-])CC1.[Zn],58.9%,9.05%,54.2%,34.2%,5.85%,32.9%
O=C(Nc1ccc(Cl)c(Cl)c1)Oc1ccccc1Cl,-15.2%,-29.6%,-4.9%,-36%,-16.4%,-29.9%
CC(=O)Nc1cc(-c2ccccc2)cc(-c2ccccc2)c1,11.6%,0.4%,-2.55%,1.5%,10.7%,22.4%
